This test has as its system mevalonate kinase [Streptococcus pneumoniae D39]. Put plainly: S. pneumoniae MK inhibitors, primary screen, biochemical, PK/LDH-coupled NADH absorbance (AID 555). Conditions: purified MK, PK/LDH-coupled NADH absorbance 340 nm, at 10 µM, stronger effect = higher value.
The mark [1] stands for this setting: measured here: pilot screen replicates.

In all, about 65,000 compounds went through this assay and about 320 (0.49%) were called active.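 How the source made its calls: active means ranked among the strongest by inhibition in the single 10 µM screen, a fixed top-ranked set picked for dose follow-up; inactive means the rest, inconclusive results apart.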 For the sample, actives were picked, then their nearest neighbours and some compounds at random.

The inhibition is the relative decrease from the control value, in per cent. Consider `CC(=NCC1CCCO1)c1c(O)n(-c2ccccc2)c(=O)[nH]c1=O` (configuration not stated), for which the inhibition was 4% (inactive).

For `CCOC(=O)c1c(-c2ccccc2)oc2ccc(OC(=O)N(C)C)cc12`, the inhibition is 0% (inactive).

Consider `COc1ccc(CN2CCN(c3ccccc3F)CC2)c(OC)c1`, for which the inhibition was 43% (active). The compound also displayed an inhibition under setting [1] of 1.5%.

As to `COc1ccccc1CN1CCN(C(=O)Cc2ccccc2)CC1`, the inhibition was 53% (active). Also, under setting [1], the inhibition is 0%.

On to `CCN1CCN(C(=O)Cc2coc3cc(C)cc(C)c23)CC1`, for which the inhibition is 5% (inactive).

As to `Fc1cccc(F)c1CN1CCN(Cc2c(F)cccc2F)CC1`, the inhibition is 2% (inactive).

Regarding `COC(=O)COc1cc(C)cc2oc(=O)c3c(c12)CCCC3`, the inhibition is 6% (inactive).

In the case of `CC(C)c1ccc(O)c(CN2CCN(c3ccccc3)CC2)c1`, the inhibition was 0% (inactive).

Take `CCC(=NCc1ccco1)c1c(O)n(Cc2ccccc2)c(=O)[nH]c1=O`: the inhibition was 12% (inactive).

As to `CN1CCN(Cc2ccccc2C(F)(F)F)CC1`, the inhibition was 6% (inactive).

(Values after PubChem BioAssay AID555 (SRMLSC, 2006).)
